Data on 61 compounds can be found in ChEMBL document CHEMBL3988442, “University of Dundee, Small-Polar-MMV Screening Library” (2021).

SMILES strings stand for the structures. Hit rate of the full screen: of about 48,000 compounds, about 13,000 (27%) showed an effect of 50% or more. The list shows a part of the results.

The test deals with Wolbachia pipientis. Briefly: Anti-Wolbachia Cell-Based Screen. The test is classed as functional. Also on record: scale not given: in the data most compounds retested in dose-response had high values. The note with it: 5 µM.
For `CC(C)(C)OC(=O)N1CCC[C@H](NCC2=CCCOC2)C1`, the “Percent Effect” value was -0.302%.

As for `COC(=O)CCN1CCC(NC(=O)OC(C)(C)C)CC1`, the “Percent Effect” value is given as -7.075%.

`O=C(NCC1CCOCC1)[C@H]1C[C@@H]2CCN(c3nncs3)C[C@@H]2O1.O=C(O)C(F)(F)F`: the “Percent Effect” value was 99.44%.

`CCOCC1CN(CC2CCC2)Cc2nnn(CC3CC3)c21` (stereo unspecified): the “Percent Effect” value was found to be 111.4%.

On to `N#CC1COCCN1S(=O)(=O)c1ccc2ccccc2c1` (stereo unspecified), for which the “Percent Effect” value was -7.007%.

`CNC(=O)[C@@]12CCO[C@@H]1CCN(Cc1scnc1C)C2.O=C(O)C(F)(F)F`: the “Percent Effect” value turned out to be -1.55%.

Turning to `COCC1(CNC(=O)Nc2cc(F)ccc2OC)CCCC1`, the “Percent Effect” value is listed as -0.947%.

`Cc1ccc(NC2CCN(C(=O)COc3cccc(F)c3)CC2)nn1`: the “Percent Effect” value was 99.48%.

Regarding `c1ccc(CN2CCC(NCCSc3cnn[nH]3)CC2)cc1`, the “Percent Effect” value is -22.28%.

On to `NS(=O)(=O)CCN1CCOC(c2ccsc2)C1` (stereo unspecified), for which the “Percent Effect” value is recorded as -9.667%.

For the compound `CC(=O)N1CCN(C2CCc3ccccc32)CC1` (stereo unspecified), the “Percent Effect” value was 10.52%.

In the case of `Cc1nc(-c2cnn(C)c2)sc1C(=O)NCc1ccc(C)n1C`, the “Percent Effect” value is listed as -0.2397%.

As to `Cc1nc(CN2C(=O)COC3(CCN(C)CC3)C2C)cs1.O=C(O)C(F)(F)F` (stereo unspecified), the “Percent Effect” value turned out to be 127.2%.

On to `CCC1CN(c2nnc(C)c(C)c2C#N)CCO1` (stereo unspecified), for which the “Percent Effect” value is recorded as -3.23%.

Turning to `Cc1nn(CCC#N)c(C)c1CCC(=O)N(C)Cc1ccc(F)cc1F`, the “Percent Effect” value is on record as 10.09%.

As for `COCCC(=O)N1C[C@@H](O)[C@H](N2CCN(c3ccccc3)CC2)C1`, the “Percent Effect” value amounted to 133.4%.

Consider `Cc1ccc(C(=O)N2CCC(n3cc(CO)nn3)CC2)cn1`, for which the “Percent Effect” value came out at 1.663%.

On to `CCNC(=O)[C@@H]1C[C@@H](NC(=O)c2ccc(C#N)cc2)CN1CCCSC`, for which the “Percent Effect” value amounted to 95.48%.

With `Cc1nn2cccnc2c1C(=O)NCc1ccccc1OC1CCC1`, the “Percent Effect” value is reported as -16.31%.

Consider `CC(=O)N1CC(=O)N(c2ccccc2)CC12CCN(Cc1cccs1)C2.O=C(O)C(F)(F)F` (stereo unspecified), for which the “Percent Effect” value is 4.365%.

With `COCc1nc2cc(NCc3ccc(CO)o3)ccc2o1`, the “Percent Effect” value was -0.637%.

`O=C(NCC1CC1)c1nc2c(o1)CN(CC1CC1)C2.O=C(O)C(F)(F)F`: the “Percent Effect” value is recorded as -8.922%.

Regarding `CCCn1nc(C)c(CNC(=O)C2COc3c(cccc3OC)C2)c1C` (stereo unspecified), the “Percent Effect” value is on record as -7.419%.

`CCc1ncc2c(n1)CN(C(=O)CC(C)NC(C)=O)C2` (stereo unspecified): the “Percent Effect” value is -5.882%.

In the case of `CCc1ncc(C(=O)N2CCOCC2c2c(C)n[nH]c2C)s1` (stereo unspecified), the “Percent Effect” value is on record as 6.424%.

As for `Cc1cc(C(=O)O)cc(S(=O)(=O)Nc2ccc3c(c2)OCO3)c1C`, the “Percent Effect” value came out at 13.44%.

For `O=C(NCCn1nc(-n2cncn2)ccc1=O)c1ccsc1`, the “Percent Effect” value is 90.98%.

Turning to `O=C(NCC(=O)N1CC2(CCCC2)c2c(F)cccc21)C1CC1`, the “Percent Effect” value was -3.819%.

Regarding `CN(C)Cc1nn(C)c2c1CCN(C(=O)c1cnccn1)C2.O=C(O)C(F)(F)F`, the “Percent Effect” value is -5.117%.

For `O=S(=O)(c1ccc(Cl)cc1)N1CCOC[C@H](Oc2cnccn2)C1`, the “Percent Effect” value is on record as -1.113%.

With `CCc1nsc(NC2CCCn3nc(COC)nc32)n1` (stereo unspecified), the “Percent Effect” value is on record as -2.766%.

Regarding `O=C(NCCOCC1CC1)Nc1ccc(F)cc1`, the “Percent Effect” value is -7.278%.

Take `Cn1cc(Br)c(=O)c(NS(=O)(=O)c2ccc(F)cc2)c1`: the “Percent Effect” value is -3.18%.

As to `CS(=O)(=O)CCC(=O)NC(Cc1ccccc1)C1CC1` (stereo unspecified), the “Percent Effect” value was 2.067%.

On to `CCOc1ccc(C(F)(F)F)cc1NCc1cc(C)on1`, for which the “Percent Effect” value is recorded as -4.345%.

In the case of `Cc1ccc(C2CCCN(C(=O)c3cnn(C)c3)C2)nc1` (stereo unspecified), the “Percent Effect” value is reported as 105.1%.

In the case of `Cc1cc(C)n(NC(=O)c2ccccc2F)c(=O)c1`, the “Percent Effect” value came out at 67.62%.

For `CCN(Cc1cnc(NCc2ccccc2)nc1)C1CCS(=O)(=O)C1` (stereo unspecified), the “Percent Effect” value is recorded as -2.242%.

As to `COc1ccccc1CN(C)C(=O)CN1C(=O)OC[C@@H]1c1ccccc1`, the “Percent Effect” value is recorded as -5.71%.

In the case of `Cc1noc(C)c1-c1cncc(CC2CCN(C(=O)c3cc[nH]n3)C2)n1` (stereo unspecified), the “Percent Effect” value is listed as 110.9%.

In the case of `COCC1CN(Cc2csc(C)n2)Cc2nccn2C1.O=C(O)C(F)(F)F` (stereo unspecified), the “Percent Effect” value is -4.637%.

Take `Cc1cc(C2CCCN2C(=O)COc2ccc(CC#N)cc2)on1` (stereo unspecified): the “Percent Effect” value was found to be -5.28%.

`CSCC(C)(O)CNc1ncccc1I` (stereo unspecified): the “Percent Effect” value is given as 15.53%.

`OC(CNCCn1cccn1)COc1ccc2ccccc2c1` (stereo unspecified): the “Percent Effect” value is reported as -4.73%.

On to `Cc1c(F)cccc1S(=O)(=O)NCC(C)(C)CC(C)O` (stereo unspecified), for which the “Percent Effect” value is recorded as -11.41%.

With `Cc1nc(NC(=O)N2CCCC(N(C)C)C2)nn1C` (stereo unspecified), the “Percent Effect” value is -14.3%.

For the compound `CCN(CC)[C@H]1COC[C@@H]2CN(Cc3cnn(C)c3)C[C@@H]21`, the “Percent Effect” value was 13.67%.

For `COc1ccc(CN2C[C@@H]3[C@H](CC(=O)N4CCCC4)[C@@H]3C2)cc1.O=C(O)C(F)(F)F`, the “Percent Effect” value is -9.887%.

Regarding `Fc1ccc(OCCCN2CCCC(Cn3cncn3)C2)cc1` (stereo unspecified), the “Percent Effect” value is on record as 107.3%.

As to `COCC1CN(C(=O)c2ccnnc2)Cc2ncnn2C1` (stereo unspecified), the “Percent Effect” value was 0.09306%.

For `NC(=O)CN1CCN(CC2CC2)c2ccccc21`, the “Percent Effect” value is -6.284%.

As for `COc1ccc(C(CNS(=O)(=O)c2cn(C)nc2C)N2CCCC2)cc1.Cl` (stereo unspecified), the “Percent Effect” value is listed as 105.6%.

With `CCc1ccc(CN(C)Cc2nc(-c3cnccn3)no2)nc1`, the “Percent Effect” value was 12.77%.

Take `COc1ccccc1OCc1cc(C(=O)N2CCC(NC(C)=O)C2)n[nH]1` (stereo unspecified): the “Percent Effect” value is given as -14.62%.

As to `Cc1nc2n(n1)CC(NCc1cc(Cl)c3c(c1)OCCCO3)CC2` (stereo unspecified), the “Percent Effect” value was determined as 2.469%.

Turning to `Cc1nc(CCN2CCC(Oc3ccccc3F)CC2)c(C)s1`, the “Percent Effect” value is 0%.

Regarding `CCc1n[nH]c(C2CN(CCc3ccncc3)CCO2)n1` (stereo unspecified), the “Percent Effect” value is given as 1.737%.

Consider `CCn1cc(S(=O)(=O)Nc2nc3c(s2)CC(C)CC3)cn1` (stereo unspecified), for which the “Percent Effect” value was 98.13%.

`Cc1nc2sccn2c1CNC1(c2ccccc2F)CCCC1.O=C(O)CC(O)(CC(=O)O)C(=O)O`: the “Percent Effect” value was found to be 86.58%.

For `CCOc1ncccc1C(=O)N1CCCCC1c1nccs1` (stereo unspecified), the “Percent Effect” value stood at 4.622%.

Turning to `CCCS(=O)(=O)N1CCCC(c2cccc(C(=O)O)c2)C1` (stereo unspecified), the “Percent Effect” value worked out at 9.239%.
